From PubChem BioAssay AID504727 (Broad Institute, 2011)
The source made the active and inactive calls.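 How the source made its calls: active means fitted half-maximal concentration AC50 at or below ten times the highest valid tested dose, with signal falling as DNA is displaced (actives reach about 34 µM in these data); inconclusive means flat fit at moderate signal loss, or poor fit quality; inactive means the rest, including signal rising instead of falling.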

Test: acridine orange-DNA binding displacement – biochemical, fluorescence polarization, cherry-picked samples, set 2, artefact control for KSHV LANA DNA-binding inhibitor project, dose response (AID 504727)
Settings: series mostly up to 35 µM

| SMILES | AC50 |
| --- | --- |
| CCCCN(C(=O)CSc1nnc(-c2ccc(Cl)cc2)o1)c1c(N)n(CC(C)C)c(=O)[nH]c1=O | inactive |
| O=C(O)CCCCCn1c(SCC(=O)c2ccc(O)c(O)c2)nc2ccsc2c1=O | 23.8 µM (active) |
| CN(C)/C=C1\C=C2C(=O)c3ccccc3N2C1=O | 0.065 µM (active) |
| Nc1ccc2nc3c(=O)[nH]c(=S)[nH]c3nc2c1 | 3.69 µM (active) |
| Cn1c(=O)c2c(nc(N/N=C/c3ccc(OC(=O)c4ccco4)cc3)n2Cc2ccc(F)cc2)n(C)c1=O | inactive |
| O=C(Nc1ccccc1F)c1coc(=O)c(Br)c1 | inactive |
| O=[N+]([O-])c1cccc(CSc2nc3ccccc3[nH]2)c1 | inactive |
| COc1ccc(CCNC(=O)CNC(=O)Cn2ccc3ccccc3c2=O)cc1OC | inactive |
| CCN(C(=O)COC(=O)c1nc2nc(C)cc(C)n2n1)C1CCCCC1 | inactive |
| Cc1noc(C)c1C(=O)N1CCN(c2ccc(OCc3ccccc3)cc2)CC1 | inactive |
| O=c1ccc2cc3c4c(c2o1)CCCN4CCC3 | 15.1 µM (active) |
| Nc1ccc(-c2c3ccc(=O)cc-3oc3cc(O)ccc23)cc1C(=O)O | 1.07 µM (active) |
| c1ccc(-c2cn3nc(-c4ccccc4)c(-c4ccccc4)nc3n2)cc1 | 23 µM (active) |
| CCOc1ccc(-n2c(Cc3cc(=O)[nH]c(=O)[nH]3)nnc2SCc2cccnc2)cc1 | inactive |
| NC(=S)COc1ccccc1 | inactive |
| O=S(=O)(NCc1cccnc1)c1ccc(Cl)s1 | inactive |
| CCn1c(SCc2nc3sc(C(=O)O)c(C)c3c(=O)[nH]2)nc2ccccc21 | inactive |
| CN(Cc1cnc2nc(N)nc(N)c2n1)c1ccc(C(=O)NC(CCC(=O)O)C(=O)O)cc1 (centres undefined) | inactive |
| CC(=O)Nc1ccc(S(=O)(=O)Nc2ccccc2N2CCOCC2)cc1 | inactive |
| Nc1ccc(-c2nc3ccc(C(=O)O)cc3s2)cc1 | inactive |

| SMILES | AC50 |
| --- | --- |
| Cn1c(=O)oc2cc(S(=O)(=O)CCC(=O)N3CCN(c4ccccc4F)CC3)ccc21 | inactive |
| CC1=NN(c2cccc(C(=O)O)c2)C(=O)/C1=C\C=C\c1ccco1 | inactive |
| Nc1ccc2nc3c(=O)n(C4CCCCC4)c(=O)[nH]c3nc2c1 | 3.19 µM (active) |
| CC(C)(C)OC(=O)C[C@@H]1C/C=C\C[C@H](CC(=O)N(CCO)Cc2ccccc2)C(=O)N[C@@H](c2ccccc2)COC1=O | inactive |
| CCOc1ccc(Nc2ccc(N)c(S(=O)(=O)O)c2)cc1 | inactive |
| CCCN(CCC)S(=O)(=O)c1ccc(C(=O)OCCN2C(=O)c3cccc4c(N5CCOCC5)ccc(c34)C2=O)cc1 | 6.89 µM (active) |
| CCC(C)[C@H](NC(=O)[C@@H]1Cc2ccccc2CN1)C(=O)Nc1ccc2c(c1)OCO2 (some centres undefined) | inactive |
| O=C1CCN2C=Nc3cccc4ccc1c2c34 | 2.29 µM (active) |
| O=C(N/N=C/c1ccc(N2CCOCC2)cc1)c1ccccn1 | inactive |
| CCCN(CCC)C(=O)C1c2ccccc2Oc2ccccc21 | inactive |
| CCc1noc(C)c1C(=O)N1CCCC(N2CCN(c3ccc(F)cc3)CC2)C1 (centres undefined) | inactive |
| Cc1noc(C)c1CSCC(=O)Nc1nc2c(F)cc(F)cc2s1 | inactive |
| CCCCn1nc(CC(=O)O)c2ccccc2c1=O | inactive |
| CCN(CCCNC(=O)Cn1cc2c(n1)CCCC2)c1cccc(C)c1 | inactive |
| O=C1/C(=C/c2ccco2)Oc2c1ccc(O)c2CN1CCCCC1 | 18.9 µM (active) |
| Clc1ccc(-c2nnc3sc(-c4ccc(Br)o4)nn23)cc1 | inactive |
| CC(C)c1ccc(CNc2ccc([N+](=O)[O-])cn2)cc1 | inactive |
| Nc1ccc2c3c(cccc13)C(=O)N(c1ccccc1)C2=O | 3.91 µM (active) |
| CS(=O)(=O)Nc1nc2n(n1)C(c1ccccc1)C=C(c1ccc(Br)cc1)N2 (centres undefined) | 18 µM (active) |
